The full data set covers some 7,900 targets. This sample favours those with a hit. About 0.6% of all pairs of compound and target were hits.
Compound: CCn1cc(-c2ccnc3[nH]c(-c4cccc(CN(C)C)c4)cc23)c(-c2ccc(NC(=O)N(C)C)cc2)n1
Experiment: log2 fold change, soluble protein after heating vs DMSO (PISA); higher = thermal stabilisation; K562 cells, 10 uM, 30 min; active = over 0.2 and 3.5 SD of the protein, either way, in both replicates (recomputed)
Outline: (§1)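 K562 cells at 2×10^6 cells/mL were treated for 30 min with 10 μM compound, and aliquots were heated for 3 min over 48°C-58°C before pooling. Extraction used PBS with 0.5% NP-40 at 4°C, and soluble protein was the supernatant after 21,000xg for 90 min, measured by TMTpro 16plex LC-MS/MS with channel sums equalised. Thermal stability values, relative to control samples and from duplicates, are log2 fold changes.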

Chain of UniProt P61960 (P61960 whole entry, looked up): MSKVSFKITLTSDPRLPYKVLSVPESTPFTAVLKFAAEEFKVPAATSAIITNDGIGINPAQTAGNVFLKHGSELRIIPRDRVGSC
Chain of UniProt Q8N2K1 (Q8N2K1 whole entry, looked up): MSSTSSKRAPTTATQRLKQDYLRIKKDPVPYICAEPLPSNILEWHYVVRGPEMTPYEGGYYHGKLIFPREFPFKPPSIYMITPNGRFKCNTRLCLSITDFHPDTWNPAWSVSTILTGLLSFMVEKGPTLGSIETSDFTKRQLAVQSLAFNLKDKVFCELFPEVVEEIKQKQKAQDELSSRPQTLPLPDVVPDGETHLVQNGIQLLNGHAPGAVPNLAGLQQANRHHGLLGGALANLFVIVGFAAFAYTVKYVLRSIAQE
Chain of UniProt Q9HCN3 (Q9HCN3 whole entry, looked up): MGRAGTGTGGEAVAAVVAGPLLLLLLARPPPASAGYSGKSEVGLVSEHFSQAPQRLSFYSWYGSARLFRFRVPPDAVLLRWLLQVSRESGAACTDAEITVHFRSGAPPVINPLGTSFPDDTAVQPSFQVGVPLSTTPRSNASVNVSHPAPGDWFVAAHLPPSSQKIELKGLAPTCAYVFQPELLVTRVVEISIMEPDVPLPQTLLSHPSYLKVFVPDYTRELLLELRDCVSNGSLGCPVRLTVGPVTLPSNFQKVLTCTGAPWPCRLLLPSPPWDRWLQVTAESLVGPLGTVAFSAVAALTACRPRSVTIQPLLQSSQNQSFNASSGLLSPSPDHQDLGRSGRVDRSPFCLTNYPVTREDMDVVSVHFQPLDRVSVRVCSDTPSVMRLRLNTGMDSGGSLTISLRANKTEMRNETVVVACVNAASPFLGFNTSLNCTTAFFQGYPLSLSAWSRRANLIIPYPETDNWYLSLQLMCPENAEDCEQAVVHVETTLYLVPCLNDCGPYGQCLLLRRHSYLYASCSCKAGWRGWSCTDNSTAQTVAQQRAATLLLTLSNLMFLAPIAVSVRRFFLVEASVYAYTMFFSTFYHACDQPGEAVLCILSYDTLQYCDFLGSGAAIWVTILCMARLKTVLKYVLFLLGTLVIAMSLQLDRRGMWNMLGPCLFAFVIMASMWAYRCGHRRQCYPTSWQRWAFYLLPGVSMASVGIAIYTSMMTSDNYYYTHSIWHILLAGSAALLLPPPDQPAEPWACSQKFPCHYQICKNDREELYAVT
Chain of UniProt Q16881 (Q16881 whole entry, looked up): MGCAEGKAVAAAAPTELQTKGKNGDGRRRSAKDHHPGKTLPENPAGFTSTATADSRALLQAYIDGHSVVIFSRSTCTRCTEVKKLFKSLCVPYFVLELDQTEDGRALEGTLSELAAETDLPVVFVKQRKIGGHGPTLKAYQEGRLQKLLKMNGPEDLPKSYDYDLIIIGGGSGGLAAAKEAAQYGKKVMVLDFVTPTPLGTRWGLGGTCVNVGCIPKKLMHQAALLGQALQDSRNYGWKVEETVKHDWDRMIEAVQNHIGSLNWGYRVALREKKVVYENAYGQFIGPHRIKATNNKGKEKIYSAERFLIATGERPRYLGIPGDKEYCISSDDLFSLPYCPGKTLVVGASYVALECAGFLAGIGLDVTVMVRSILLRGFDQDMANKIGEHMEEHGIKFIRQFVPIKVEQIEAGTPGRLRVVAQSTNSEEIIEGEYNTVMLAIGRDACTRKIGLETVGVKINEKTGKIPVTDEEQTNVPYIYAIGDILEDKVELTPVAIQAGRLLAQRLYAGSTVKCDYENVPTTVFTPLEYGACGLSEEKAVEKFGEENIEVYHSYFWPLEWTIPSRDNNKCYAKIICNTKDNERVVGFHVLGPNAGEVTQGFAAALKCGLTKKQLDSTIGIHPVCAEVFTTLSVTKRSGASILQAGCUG
Chain of UniProt Q502W6 (Q502W6 whole entry, looked up): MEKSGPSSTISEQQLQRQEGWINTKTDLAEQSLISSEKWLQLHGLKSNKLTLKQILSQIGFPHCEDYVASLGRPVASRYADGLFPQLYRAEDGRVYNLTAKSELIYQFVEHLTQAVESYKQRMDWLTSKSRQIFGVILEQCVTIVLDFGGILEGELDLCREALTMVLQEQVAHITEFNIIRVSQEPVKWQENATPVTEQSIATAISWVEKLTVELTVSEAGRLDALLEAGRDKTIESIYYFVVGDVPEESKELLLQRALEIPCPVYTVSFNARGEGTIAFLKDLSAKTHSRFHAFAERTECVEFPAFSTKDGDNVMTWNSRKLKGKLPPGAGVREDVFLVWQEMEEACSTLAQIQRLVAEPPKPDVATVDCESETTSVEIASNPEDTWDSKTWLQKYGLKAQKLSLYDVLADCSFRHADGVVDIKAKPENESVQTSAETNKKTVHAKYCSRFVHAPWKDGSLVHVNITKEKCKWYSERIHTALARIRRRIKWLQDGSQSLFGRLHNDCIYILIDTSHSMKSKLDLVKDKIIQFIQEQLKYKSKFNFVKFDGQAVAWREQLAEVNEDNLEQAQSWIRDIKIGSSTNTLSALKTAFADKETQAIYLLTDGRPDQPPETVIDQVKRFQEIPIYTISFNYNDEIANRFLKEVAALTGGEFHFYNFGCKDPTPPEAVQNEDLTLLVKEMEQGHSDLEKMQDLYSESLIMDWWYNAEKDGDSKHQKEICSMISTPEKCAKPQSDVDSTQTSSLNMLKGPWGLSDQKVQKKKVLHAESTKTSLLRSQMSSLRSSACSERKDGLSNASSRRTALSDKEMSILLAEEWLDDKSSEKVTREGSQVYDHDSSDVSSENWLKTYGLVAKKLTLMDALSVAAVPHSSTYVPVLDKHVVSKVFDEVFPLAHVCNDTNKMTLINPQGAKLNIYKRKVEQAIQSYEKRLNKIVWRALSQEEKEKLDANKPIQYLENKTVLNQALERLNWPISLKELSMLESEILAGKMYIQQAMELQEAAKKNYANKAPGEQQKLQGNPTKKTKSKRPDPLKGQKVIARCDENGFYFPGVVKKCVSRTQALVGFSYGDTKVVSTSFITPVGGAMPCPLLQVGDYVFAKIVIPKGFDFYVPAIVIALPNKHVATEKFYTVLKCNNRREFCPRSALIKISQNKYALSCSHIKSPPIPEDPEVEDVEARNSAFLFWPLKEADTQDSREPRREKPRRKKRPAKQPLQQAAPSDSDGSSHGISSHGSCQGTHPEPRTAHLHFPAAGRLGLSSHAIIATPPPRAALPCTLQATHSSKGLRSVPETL
Chain of UniProt Q5U3C3 (Q5U3C3 whole entry, looked up): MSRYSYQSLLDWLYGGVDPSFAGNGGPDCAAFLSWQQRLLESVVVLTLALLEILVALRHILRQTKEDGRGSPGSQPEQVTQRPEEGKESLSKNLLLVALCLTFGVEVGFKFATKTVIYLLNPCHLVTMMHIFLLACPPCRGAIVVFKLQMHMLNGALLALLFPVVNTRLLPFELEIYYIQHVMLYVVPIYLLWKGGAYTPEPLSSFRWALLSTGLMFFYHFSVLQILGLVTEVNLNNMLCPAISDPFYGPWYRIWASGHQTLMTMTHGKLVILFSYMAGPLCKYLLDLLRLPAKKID
Chain of UniProt Q9NVA4 (Q9NVA4 whole entry, looked up): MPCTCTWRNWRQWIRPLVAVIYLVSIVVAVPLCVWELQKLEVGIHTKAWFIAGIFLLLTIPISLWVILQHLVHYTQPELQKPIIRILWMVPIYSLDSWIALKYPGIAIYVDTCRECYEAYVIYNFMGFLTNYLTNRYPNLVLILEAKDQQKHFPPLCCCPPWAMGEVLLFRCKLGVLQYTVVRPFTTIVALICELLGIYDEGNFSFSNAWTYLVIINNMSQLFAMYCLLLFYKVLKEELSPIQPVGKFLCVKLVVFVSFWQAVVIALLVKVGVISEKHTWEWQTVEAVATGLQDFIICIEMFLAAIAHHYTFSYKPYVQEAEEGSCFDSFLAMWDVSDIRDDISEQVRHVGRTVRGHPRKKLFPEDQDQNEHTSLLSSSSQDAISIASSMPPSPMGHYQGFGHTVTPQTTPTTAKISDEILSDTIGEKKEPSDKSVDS
Chain of UniProt Q86XT9 (Q86XT9 whole entry, looked up): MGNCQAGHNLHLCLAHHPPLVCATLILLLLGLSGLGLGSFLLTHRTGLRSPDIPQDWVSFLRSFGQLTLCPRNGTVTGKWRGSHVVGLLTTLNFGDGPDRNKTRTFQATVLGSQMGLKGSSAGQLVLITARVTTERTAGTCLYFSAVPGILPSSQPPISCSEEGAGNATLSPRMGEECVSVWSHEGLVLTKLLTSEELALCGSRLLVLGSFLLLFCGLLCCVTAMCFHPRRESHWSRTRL
Chain of UniProt Q9NUM4 (Q9NUM4 whole entry, looked up): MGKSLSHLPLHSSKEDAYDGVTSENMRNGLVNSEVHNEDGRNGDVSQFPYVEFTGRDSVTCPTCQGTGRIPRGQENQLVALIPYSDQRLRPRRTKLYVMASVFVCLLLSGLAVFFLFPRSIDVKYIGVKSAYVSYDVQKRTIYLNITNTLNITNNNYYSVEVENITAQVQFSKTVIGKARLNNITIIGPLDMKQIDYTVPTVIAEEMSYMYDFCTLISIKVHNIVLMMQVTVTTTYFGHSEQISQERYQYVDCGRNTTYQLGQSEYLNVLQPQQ
Chain of UniProt P51668 (P51668 whole entry, looked up): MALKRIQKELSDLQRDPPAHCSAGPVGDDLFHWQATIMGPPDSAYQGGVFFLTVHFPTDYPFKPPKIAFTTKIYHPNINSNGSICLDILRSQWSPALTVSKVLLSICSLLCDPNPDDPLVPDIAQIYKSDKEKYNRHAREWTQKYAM
Chain of UniProt P98170 (P98170 whole entry, looked up): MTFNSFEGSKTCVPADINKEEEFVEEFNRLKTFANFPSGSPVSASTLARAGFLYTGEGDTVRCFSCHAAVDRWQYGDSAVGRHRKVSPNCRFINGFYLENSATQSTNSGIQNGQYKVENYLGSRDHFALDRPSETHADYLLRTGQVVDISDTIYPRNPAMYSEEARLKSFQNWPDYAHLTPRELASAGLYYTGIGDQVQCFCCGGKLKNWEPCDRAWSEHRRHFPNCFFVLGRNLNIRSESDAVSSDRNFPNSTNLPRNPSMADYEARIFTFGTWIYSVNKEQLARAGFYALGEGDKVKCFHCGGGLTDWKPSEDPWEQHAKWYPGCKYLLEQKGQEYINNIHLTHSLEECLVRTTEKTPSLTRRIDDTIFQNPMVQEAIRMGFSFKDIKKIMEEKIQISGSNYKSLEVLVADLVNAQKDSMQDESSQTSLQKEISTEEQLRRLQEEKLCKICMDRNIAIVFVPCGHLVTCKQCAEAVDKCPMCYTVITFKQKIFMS

log2 fold change, inactive:
TVP23C (UniProt Q96ET8) -0.019
WDR4 isoform 3 (UniProt P57081) -0.044
UBAP2L (UniProt F8W726) 0.025
TMEM104 (UniProt Q8NE00) 0.204
TMEM268 isoform 3 (UniProt Q5VZI3) 0.013
TMEM164 (UniProt Q5U3C3) -0.053
XRCC1 (UniProt P18887) 0.006
UBE2J2 isoform 3 (UniProt Q8N2K1) -0.418
TMEM8A (UniProt Q9HCN3) -0.037
XIAP (UniProt P98170) 0
UFM1 isoform 2 (UniProt P61960) -0.001
TRIM23 (UniProt P36406) -0.089
VWA3B isoform 6 (UniProt Q502W6) -0.125
TXNRD1 isoform 7 (UniProt Q16881) -0.501
WARS1 (UniProt G3V277) 0.098
TOM1 (UniProt O60784) -0.072
TMEM184C (UniProt Q9NVA4) 0.08
UBE2D1 (UniProt P51668) -0.045
TMEM219 (UniProt Q86XT9) 0.037
TMEM106B (UniProt Q9NUM4) -0.007

Compound: CN(C)CC(=O)Nc1ccc2[nH]c(=O)c3ccccc3c2c1
Experiment: as above
Outline: as §1

log2 fold change, inactive:
TVP23C (UniProt Q96ET8) -0.025
TTC26 -0.088
WARS1 (UniProt G3V227) -0.045
TMEM164 (UniProt Q5U3C3) 0.07
UBE2J2 isoform 3 (UniProt Q8N2K1) 0.04
TMEM8A (UniProt Q9HCN3) -0.031
TRIM5 (UniProt Q9C035) -0.005
XIAP (UniProt P98170) 0.071
UFM1 isoform 2 (UniProt P61960) 0.114
TRIM23 (UniProt P36406) 0.025
VWA3B isoform 6 (UniProt Q502W6) -0.007
WDR46, A0A0G2JJL1 -0.183
TXNRD1 isoform 7 (UniProt Q16881) -0.074
WDR75 (UniProt Q8IWA0) -0.073
WARS1 (UniProt G3V277) -0.163
TOM1L2 (UniProt Q6ZVM7) 0.127
U2AF1L5 (UniProt P0DN76) 0.138
TMEM184C (UniProt Q9NVA4) -0.013
TUBA4A (UniProt C9JJQ8) 0.09
UBE2D1 (UniProt P51668) 0.017
TMEM219 (UniProt Q86XT9) 0.094
TMEM106B (UniProt Q9NUM4) -0.05

Compound: CN(CCOC1=CC=C(C=C1)C[C@H]2C(=O)NC(=O)S2)C3=CC=CC=N3 (racemic) [rosiglitazone]
Experiment: as above
Outline: as §1

log2 fold change, inactive:
TTC26 0.068
WARS1 (UniProt G3V227) 0.309
WDR4 isoform 3 (UniProt P57081) 0.142
UBAP2L (UniProt F8W726) 0.123
TMEM268 isoform 3 (UniProt Q5VZI3) 0.098
TMEM164 (UniProt Q5U3C3) 0.135
USP48 (UniProt Q86UV5) 0.101
WARS1 (UniProt G3V3P2) 1.27
UBE2J2 isoform 3 (UniProt Q8N2K1) 0.068
TMEM8A (UniProt Q9HCN3) 0.009
XIAP (UniProt P98170) 0.043
UFM1 isoform 2 (UniProt P61960) -0.03
TRIM23 (UniProt P36406) -0.231
VWA3B isoform 6 (UniProt Q502W6) 0.076
WDR46, A0A0G2JJL1 -0.177
TXNRD1 isoform 7 (UniProt Q16881) 0.024
WDR75 (UniProt Q8IWA0) -0.061
TRIQK (UniProt Q629K1) 0.039
WARS1 (UniProt G3V277) 0.078
U2AF1L5 (UniProt P0DN76) 0.04
TOM1 (UniProt O60784) 0.019
TMEM184C (UniProt Q9NVA4) 0.088
WARS1 (UniProt G3V5U1) 0.554
TUBA4A (UniProt C9JJQ8) -0.078
UBE2D1 (UniProt P51668) 0.099
TMEM219 (UniProt Q86XT9) 0.078
TMEM106B (UniProt Q9NUM4) 0.022

Source: the supplement of paper PMC10849652
